Source: PubChem BioAssay AID2783 (National Center for Advancing Translational Sciences (NCATS), 2010)
Records with an inconclusive call do not appear. Calls come from the whole dose curve; as a rule, active = well fitted inhibition curve with a large enough effect in the polarisation, with a control signal flat (not every such curve was filed as active); inconclusive = small, poorly fitted or top-dose-only effect, or effect the other way, or a change in a side signal; inactive = no such curve, though single readings can be large or run the other way; the % refers to the polarisation.

The compounds below were run against Menin (Homo sapiens) (UniProt O00255) (assay: Confirmation of Inhibitors Targeting the Menin-MLL Interaction in MLL Related Leukemias: Competition With Fluorescein Labeled MLL-derived Peptide). Conditions: Fluorescence polarization, fluorescein-MLL peptide displacement from menin; series mostly up to 100 µM; activity change, negative = inhibition: at the top concentration.
% is set by controls: 0 for no effect and ±100 for the full control effect.

Chain of Menin (Homo sapiens) (O00255 whole entry, looked up): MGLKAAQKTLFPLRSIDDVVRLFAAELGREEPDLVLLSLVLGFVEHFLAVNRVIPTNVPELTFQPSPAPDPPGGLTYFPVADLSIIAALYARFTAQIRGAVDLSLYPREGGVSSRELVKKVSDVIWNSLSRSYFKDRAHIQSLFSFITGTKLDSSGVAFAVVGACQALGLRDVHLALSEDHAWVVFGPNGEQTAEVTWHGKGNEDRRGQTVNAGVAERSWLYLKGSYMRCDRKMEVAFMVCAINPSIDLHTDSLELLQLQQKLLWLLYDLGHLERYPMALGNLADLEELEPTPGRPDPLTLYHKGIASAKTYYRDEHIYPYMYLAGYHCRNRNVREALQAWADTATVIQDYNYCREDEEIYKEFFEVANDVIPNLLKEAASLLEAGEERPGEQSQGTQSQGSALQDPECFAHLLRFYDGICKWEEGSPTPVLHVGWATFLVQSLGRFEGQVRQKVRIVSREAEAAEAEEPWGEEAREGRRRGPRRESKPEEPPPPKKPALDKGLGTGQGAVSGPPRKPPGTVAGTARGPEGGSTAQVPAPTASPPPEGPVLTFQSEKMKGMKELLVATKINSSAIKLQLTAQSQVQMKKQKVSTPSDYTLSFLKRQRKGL

Activity change, negative = inhibition, inactive:
COc1cc(SC)ccc1C(=O)Nc1cccc(C2OCCCO2)c1 -4.55% [at 288 µM]
O=C(CSc1nnnn1-c1ccc(O)cc1)N1N=C(c2ccc3ccccc3c2)CC1c1ccccc1 (centres undefined) -12.2%
Cc1ccc(C2=NN(C(=O)c3ccccc3F)C(c3ccccc3F)C2)cc1 (centres undefined) 1.79% [at 288 µM]
NC(=O)c1cc2ccccc2o/c1=N/NC(=O)c1cccc(F)c1 -12.4%
Cc1nc(N2CCN(C)CC2)c2c3c(sc2n1)CCCC3 -3.53%
CCOc1ccccc1N(CC(=O)Nc1ccccc1C(=O)N1CCCC1)S(C)(=O)=O -16.7%
COc1cc(/C=C2/C(=O)N(c3ccc(Br)cc3)N=C2C)cc(OC)c1OC -0.325% [at 288 µM]
O=S(=O)(NCCc1c[nH]c2ccccc12)c1ccccc1 1.3% [at 288 µM]
CCOC(=O)Cn1c2ccccc2n2nc(CCC(=O)O)c(=O)nc12 -2.55%
CCCCCC1CCC(C(=O)NCCN2CCOCC2)CC1 (centres undefined) -20.4%
O=C(Nc1nnc(SCc2ccc(F)cc2)s1)c1ccc2c(c1)C(=O)N(c1ccccc1Cl)C2=O -9.5% [at 288 µM]
CN1CCN(CC(=O)c2ccccc2F)CC1 -0.485%
COc1ccccc1NS(=O)(=O)c1cc(NC(=O)Nc2ccc(Cl)cc2Cl)ccc1N1CCCCC1 -8.05%
CCCOc1ccc(C(=O)NNC(=S)NC(=O)c2cc(-c3ccc(Cl)cc3)nc3ccccc23)cc1 -3.33% [at 288 µM]
COc1cnc(-c2ccccn2)nc1N(C)c1ccccc1 1.97%
O=C(O)c1ccccc1NS(=O)(=O)c1cccc(-n2sc3ccccc3c2=O)c1 5.28% [at 288 µM]
O=C(CCN1CCN(c2ccc([N+](=O)[O-])cc2)CC1)c1ccc(Cl)cc1 -6.26% [at 288 µM]
CCCn1c(=O)c(C(=O)Nc2ccccc2C(=O)OCC)c(O)c2ccccc21 -1.38% [at 288 µM]
O=c1c2ccccc2nc(N/N=C/c2c(O)ccc3ccccc23)n1O 9.5% [at 288 µM]
O=C(/C=C/c1ccccc1)c1cccs1 -28.1% [at 288 µM]
O=C(NNCS(=O)(=O)O)c1ccncc1 -5.26%
COC(=O)C1[C@H]2SC(C)(C)C(C(=O)OC)N2C(=O)N1Cc1nc2ccccc2s1 (some centres undefined) -3.37%
CCOC(=O)N1CCN(C(=O)c2oc3ccc(S(=O)(=O)N(CC)CC)cc3c2C)CC1 -1.38% [at 288 µM]
COc1ccc(CNC(=O)C(c2ccc(O)cc2)N(Cc2ccco2)C(=O)c2snc(C(N)=O)c2N)cc1 (centres undefined) -21.4%
Cc1ccc(NC(=O)CN(C)C(=O)COc2cccc3cccnc23)cc1 -2.27% [at 288 µM]
Cc1cc2cc(C(c3nnnn3CC3CCCO3)N3CCCc4ccccc43)c(=O)[nH]c2cc1C (centres undefined) -9.39%
Cc1nc(C)c(-c2ccc(SCc3ccccc3F)nn2)s1 -13%
COC(=O)c1ccccc1NC1=C/C(=N\S(=O)(=O)c2ccc(C(=O)O)cc2)c2ccccc2C1=O -16% [at 288 µM]
Cn1c(=O)[nH]c(=O)c2c1nc(Br)n2CCSc1nc2ccccc2o1 -1.95% [at 288 µM]
COc1ccc2[nH]c(=O)c(CN(Cc3cccs3)C(=S)Nc3cccc(C)c3)cc2c1 -11.2%
Cc1cnc(NC(=O)C2C(=O)c3ccccc3S(=O)(=O)N2C)s1 (centres undefined) 6.66% [at 288 µM]
O=C(Cn1nc(-c2ccccc2)ccc1=O)N1CCCCC1 2.68% [at 288 µM]
COc1ccc(C)cc1N(C(=O)c1snc(C(N)=O)c1N)C(C(=O)NC1CCCC1)c1ccc(F)cc1 (centres undefined) 8.37% [at 288 µM]
O=C(CCC1CCCCC1)NCCN1C2=NC[C@H](Cc3ccc(O)cc3)N2C[C@H]1Cc1ccc(O)cc1 -7.15% [at 288 µM]
